# In the supplement of paper PMC3334620:
# The full ranking holds about 33,000 sequences; the median of “E-score (-0.5 to 0.5)” is about -0.016, and the highest 2% start at about 0.32. The sample as a whole holds a higher share of the highest values than the screen did.
# Molecular target: T1, Stp1 (UniProt B3LFK1)
# T1 sequence: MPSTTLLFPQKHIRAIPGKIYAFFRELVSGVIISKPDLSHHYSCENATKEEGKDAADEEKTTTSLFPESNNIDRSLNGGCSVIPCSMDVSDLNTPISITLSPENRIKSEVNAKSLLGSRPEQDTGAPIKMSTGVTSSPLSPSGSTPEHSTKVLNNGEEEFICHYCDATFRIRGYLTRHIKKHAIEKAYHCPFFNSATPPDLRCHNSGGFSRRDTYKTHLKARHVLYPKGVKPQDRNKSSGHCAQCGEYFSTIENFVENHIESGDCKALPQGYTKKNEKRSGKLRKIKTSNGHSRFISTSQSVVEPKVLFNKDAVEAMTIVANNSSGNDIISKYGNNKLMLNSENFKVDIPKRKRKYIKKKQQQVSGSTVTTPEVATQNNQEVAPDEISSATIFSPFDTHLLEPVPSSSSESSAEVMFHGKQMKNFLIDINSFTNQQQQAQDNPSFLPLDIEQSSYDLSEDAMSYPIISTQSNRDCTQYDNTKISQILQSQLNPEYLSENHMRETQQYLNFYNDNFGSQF
# Experiment: PBM E-score (8-mer binding enrichment) (E-score (-0.5 to 0.5)); higher = stronger / more preferred TF binding
# Conditions: protein concentration: 200 nM; construct: GST-full length
# Procedure, shortened: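 Using PURExpress in vitro transcription/translation, GST-tagged yeast transcription factors were made in full-length or DNA-binding-domain form. These were applied at about 100-200 nM to double-stranded universal all-10-mer Agilent arrays, and bound protein was detected with fluorescent anti-GST. Scans were normalised with masliner before the Universal PBM Analysis Suite assigned E-scores to ungapped eight-base words pooled with their reverse complements.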
row,Sequence,PBM E-score
1,ACCGTGCT,-0.133
2,AGCCGTAA,0.31
3,GGCCGCAC,0.289
4,ATCGTACA,0.0995
5,ATCAGGGA,-0.201
6,AACGGGGA,-0.0385
7,AACGGCTA,0.372
8,GGGCACAC,-0.098
9,CCGATGCC,0.264
10,CTAGGTTA,0.00212
11,CTGAAGGC,-0.14
12,ATGCGGTC,0.0837
13,CCGTTCTA,0.237
14,AAGCAGGA,-0.113
15,AAGCCGCT,0.265
16,ATTCCTAC,0.0636
17,CCGTGCCG,0.47
18,GAAGCGCC,0.337
19,ATGCTTGC,-0.24
20,CACAGAAA,-0.00471
21,ATATGCCC,-0.155
22,AAGGCAGT,0.103
23,CGCGATTC,0.118
24,CAAGATCG,-0.123
25,ACACGCCG,0.351

row,Sequence,PBM E-score
1,CGGCATCA,0.438
2,CTGCCGCC,0.226
3,AATATACG,0.017
4,ACATAGTC,-0.0859
5,CAACGGAG,-0.0687
6,TATCGAGA,-0.0215
7,ATACAGAC,-0.0347
8,CACCATAC,-0.0768
9,AAGATTAA,0.084
10,GGGCGCGA,0.28
11,ACCTTTCT,-0.0776
12,CGATGCCG,0.415
13,ACGTCGTG,-0.00714
14,ATGAGGCC,0.0892
15,AGCCGGCA,0.0341
16,CACCTGCC,0.055
17,ACGGCGGA,0.314
18,AATCTTCG,0.196
19,AACACGGA,0.199
20,CGCCTCAC,0.395
21,AATGTGGC,0.158
22,CGCCATAC,0.194
23,ATACGGGA,0.125
24,ACGGCGAT,0.479
25,ATAAGGCC,0.0529

row,Sequence,PBM E-score
1,AGACACGG,0.363
2,CGCGGCAG,0.378
3,GGGCGAAC,0.0424
4,ACCGCAAC,-0.0924
5,AGCCGTCC,0.308
6,CCCGGTTA,-0.0439
7,ACCGCCCT,-0.14
8,AGGAGAAT,-0.17
9,AAACGGCT,0.376
10,AAAGCGGA,0.0227
11,CCGCACAG,0.201
12,ACGGCACA,0.479
13,AAGAGCCG,0.336
14,GACACGGC,0.479
15,CGACGCCC,0.0245
16,CCCGCACG,0.222
17,CAGCACGA,-0.0106
18,ACGTAGAT,-0.0617
19,AAGAGGCT,0.0613
20,ATGATGCG,0.148
21,CGCAAGGC,0.388
22,CTAGGTCC,-0.102
23,CGCACGCA,-0.00526
24,AGGCGCCT,0.383
25,ACCGGCAA,-0.0651

row,Sequence,PBM E-score
1,CCTTTCCG,0.0145
2,AACTCTAC,-0.212
3,ACCAGGCT,-0.326
4,CGCACCAC,0.063
5,GGCACCAC,0.324
6,ATAAGGCA,0.299
7,GAGGACAA,-0.101
8,CAGGCCAG,-0.0909
9,CATGCGGA,0.156
10,CGCCGCGA,0.379
11,GACCAGCC,-0.259
12,ACAAACGA,0.129
13,ATCGCGGC,0.238
14,AGAAGGCG,0.2
15,CAAAGGCA,0.184
16,CCGCGTGC,0.329
17,TACGGCAA,0.449
18,CCCACACC,-0.0557
19,ATCTATTG,0.0947
20,AGGCCTCC,-0.164
21,GAAGCGGA,-0.0314
22,ATCGCGCG,0.235
23,CCCTACAG,-0.178
24,ACGTTAAT,0.112
25,AATCGATG,0.174

row,Sequence,PBM E-score
1,GAAGAGGA,-0.286
2,AACCGCAC,0.0401
3,ACGGCAAG,0.369
4,GACGCCAC,0.0288
5,CCGCCGCA,0.402
6,CCGAACGA,-0.0055
7,CGGCTTCC,0.211
8,CACGTAGG,-0.104
9,CCCGCGGG,0.104
10,AGCACGGA,0.114
11,CGCCATGC,0.226
12,AGCCGCAA,0.188
13,ACAAGGCA,0.315
14,CCGCGCGC,0.381
15,AGTTGACC,-0.0773
16,AGGGCATG,0.0868
17,CAGCCGCG,0.259
18,ACTCGCTG,0.0353
19,CCGGCAGG,-0.17
20,GCGATCAA,-0.0307
21,ACGCCGCC,0.355
22,ACGCCTTG,0.348
23,ACCAGGGT,-0.398
24,ATGCGGTA,0.0546
25,AACGCTCT,-0.216

row,Sequence,PBM E-score
1,GCGGCAGA,0.261
2,GCGGTCCC,-0.16
3,CAGCGCCA,0.0346
4,AGTTATCG,0.106
5,ACGGCGAC,0.467
6,CGATGCCA,0.105
7,ACACGCCC,-0.181
8,ATGAGGTG,-0.0679
9,ACCTGTAA,0.00569
10,CCGGCGAA,0.088
11,ACGCCCTA,0.127
12,CCTGCCCA,-0.259
13,GCAGGAGA,-0.303
14,CCATACGC,0.0591
15,GCTGGGTA,-0.175
16,CCAGCGAA,-0.209
17,GCGCCCCA,0.353
18,AAAAGCCG,0.326
19,CCGGCCGC,-0.018
20,GGAATTGA,0.0238
21,ACACCGCG,0.0308
22,ATTCTCAA,0.152
23,TCCGCGGA,0.0517
24,ATATATTA,0.329
25,AACCGTAT,-0.0259

row,Sequence,PBM E-score
1,AGCATCGA,-0.0592
2,ACCAAGGT,0.0467
3,GACGCTCA,-0.136
4,CCACCTAG,-0.373
5,ATTGAGGA,-0.0544
6,GCTTCGCC,-0.0679
7,ACGGCAAC,0.455
8,ATCGGCGC,0.342
9,ATGCGGGC,0.0547
10,CCCGCTGA,-0.297
11,AAACGGAT,0.259
12,ACAGCAGT,-0.0354
13,CTCGGCAG,0.117
14,ACCTATCG,0.0549
15,AGGCATTA,0.228
16,CATTAAAA,0.245
17,CCGGCACG,0.27
18,CCGTGCAG,0.315
19,CCGCGTCA,0.214
20,CGCCACAC,0.324
21,CAAGTGAA,0.00842
22,CTGCACTC,0.109
